# High-throughput results deposited in PubChem by several laboratories.
# EP2 antag – blocks the human prostaglandin E2 receptor EP2; P43116; C6 glioma cells expressing human EP2, cAMP TR-FRET; cells stimulated with saturating PGE2; inhibition, % at 25 µM; 260,000 compounds, 0.52% hits; AID 1422;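 active means percent inhibition above 40 after rounding to a whole number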;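 further: rat C6 glioma host cells with rolipram phosphodiesterase inhibitor present; the protocol text gives 20 µM as final concentration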
# Target sequence (P43116 whole entry, looked up): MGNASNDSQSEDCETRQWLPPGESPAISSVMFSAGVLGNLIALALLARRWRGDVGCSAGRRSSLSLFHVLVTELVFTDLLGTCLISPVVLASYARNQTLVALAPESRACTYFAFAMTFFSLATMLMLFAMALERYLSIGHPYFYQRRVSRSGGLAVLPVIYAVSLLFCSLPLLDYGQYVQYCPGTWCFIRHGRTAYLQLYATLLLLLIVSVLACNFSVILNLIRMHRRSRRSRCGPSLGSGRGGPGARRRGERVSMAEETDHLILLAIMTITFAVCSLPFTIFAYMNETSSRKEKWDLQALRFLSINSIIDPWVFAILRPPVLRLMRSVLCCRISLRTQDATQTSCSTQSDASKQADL
# S1P3 antagonist – antagonists of human S1P3 receptor; Q99500; CHO S1P3 NFAT-BLA reporter, FRET fluorescence, antagonist mode; inhibition, % at 4.98 µM; 170,000 compounds, 0.27% hits; AID 485;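 active means inhibition above the plate cutoff, the mean inhibition of test wells on that plate plus 3 SD, cut at about 28% in these data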;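 further: cells challenged with S1P at its EC80 of 0.8 µM; blue over green emission ratio from cleaved BLA substrate after 4 h stimulation; 0% = S1P-stimulated wells and 100% = unstimulated DMSO-only wells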
# S1P4 agonist – human S1P4 receptor agonism; O95977; S1P4-expressing cell line, agonist reporter assay; activation, % at 4.98 µM; 220,000 compounds, 0.35% hits; AID 1509; in the data active means activation above about 11%;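 further: 0% = DMSO vehicle and 100% = reference agonist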
# S1P4 antagonist – antagonists of human S1P4 receptor | O95977 | S1P4-expressing cells, antagonist mode, reporter read-out | inhibition, % at 4.98 µM | 220,000 compounds, 0.26% hits | AID 1510; in the data active means inhibition above about 29%;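 further: 0% = wells stimulated with agonist and 100% = vehicle wells without agonist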
# EP2 modulator – modulates human prostaglandin E2 receptor EP2 signaling; P43116; EP2-expressing cells, cAMP HTRF FRET, PGE2 co-stimulation; induction, % at 25 µM; 260,000 compounds, 0.83% hits; AID 940;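 active means compounds whose cAMP rise, as percent of the full-agonist control response, exceeds 60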;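 further: rat C6 glioma line stably carrying human EP2 under a CMV promoter; the protocol text gives 20 µM as final concentration; 100% = response of wells given 1 µM PGE2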
# EP2 confirm – EP2 receptor cAMP induction, counter-screens negative | C6 glioma EP2 cells, cAMP HTRF induction; plus low (about EC15) PGE2 agonist | calls only at 20 µM (by protocol) | shares compounds with EP2 modulator | 1,300 compounds, 47% hits;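 active means cAMP induction above 50% in the main assay while under 30% in all four parallel counter assays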;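 further: rat C6 glioma cells stably expressing human EP2 receptor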
# * marks the source's active call; other numbers are inactive results; i = inactive; / = not tested or not shown; + = active, no number; ! = not active in a repeat. The list is not random: actives were taken first. Their share in the collection is about 1.9%.
SMILES,EP2 antag,S1P3 antagonist,S1P4 agonist,S1P4 antagonist,EP2 modulator,EP2 confirm
COc1ccc(C(C)C)cc1S(=O)(=O)NCC1(c2ccccc2)CCOCC1,7,/,/,/,13,/
CCc1nn(CC(=O)N2CC(C)CC(C)C2)c(=O)c2cc3occc3n12 (centres undefined),7,/,/,/,-15,/
Cc1cccc(NC(=S)N(Cc2cccs2)Cc2cc3ccc(C)cc3[nH]c2=O)c1,8,/,/,/,-44,/
Cc1cc(O)ccc1C1(c2ccc(O)cc2C)OC(=O)c2ccccc21,11,/,2,-14,67*,i
CCCCOc1ccccc1Cn1c(=O)oc2ccccc21,8,17,1,3,62*,+
O=C(c1ccccc1)C1CN(Cc2ccccc2)CCC1(O)c1ccccc1 (centres undefined),7,6,0,-15,76*,i
O=S(=O)(NCc1ccc2c(c1)OCO2)c1ccc2c(c1)OCCO2,9,/,/,/,-66,/
CCOc1ccccc1Cn1c(=O)sc2ccccc21,4,-10,1,0,83*,+
O=C(O)c1nc2nc(Cl)c(Cl)nc2[nH]1,4,-4,2,-12,63*!,i
CCOc1ccc(C(=O)Nc2ccc(N3CCN(C(=O)C(C)C)CC3)c(Cl)c2)cc1,10,/,/,/,-20,/
COc1ccccc1N(Cc1cc2ccccc2[nH]c1=O)C(=O)c1cc(OC)c(OC)c(OC)c1,6,/,/,/,-44,/
CCc1c(C)nc2ccc(Br)cc2c1SCCC#N,12,17,2,-21,65*,i
O=C(C(c1ccccc1)c1ccccc1)N1CCCc2ccccc21,17,/,-1,-11,78*,+
O=C(O)COc1ccc(/C=C/c2ccc3cccc([N+](=O)[O-])c3n2)cc1,6,4,0,-7,89*,+
CC(=O)CSc1nc(-c2cccs2)c(C#N)c(=O)[nH]1,16,-7,2,-11,68*,i
NC(=O)C1CCN(C(=O)CSc2nccc(-c3ccc(Br)cc3)n2)CC1,14,/,/,/,-19,/
O=c1c2oc3ccccc3c2[nH]c(=S)n1-c1ccccc1,13,9,6,-6,71*,i
CCc1cc(=O)oc2c(CN3CCCC3)c(O)c(Cl)cc12,6,/,3,-12,/,/
CSc1ccccc1NC(=O)COc1ccc(Cl)cc1C,12,-5,1,-11,67*,+
Oc1[nH]c2ccc(Br)cc2c1N=NC(=S)Nc1ccc(F)cc1,12,2,0,-6,-2,/
CN(C)Cc1nc2ccccc2c(=O)n1Cc1nc(-c2cccc([N+](=O)[O-])c2)cs1,3,-12,0,-19,43,/
Cc1ccc2[nH]c(=O)c(CN(CCN(C)C)C(=O)Nc3ccccc3F)cc2c1,17,/,/,/,-32,/
O=C1N2c3ccccc3CCc3cccc(c32)C1(O)C(F)(F)F (centres undefined),10,-33,2,-15,79*,i
CC1(C)Cc2ccccc2-c2nc3n(c(=O)c21)CCS3,10,6,-1,-3,74*,+
O=C(Cn1nnc2ccccc21)N1CCc2c(nc(N3CCCC3)[nH]c2=O)C1,/,/,/,/,-1,/
SMILES,EP2 antag,S1P3 antagonist,S1P4 agonist,S1P4 antagonist,EP2 modulator,EP2 confirm
CCn1c(SCc2cc(=O)[nH]c3ccccc23)nnc1C(C)C,13,/,/,/,-11,/
NC(=O)CSc1nnc(-c2cccc(S(=O)(=O)N3CCOCC3)c2)n1C1CCCCCC1,11,/,-2,-12,81*,i
CC(C)Cc1nc(SCc2cccnc2)c2c(=O)n(C)c(=O)n(C)c2n1,5,0,1,-3,63*,i
CC(=O)C[N+]1(CC=C(C)C)CCCCC1,7,/,/,/,-9,/
CCOC(=O)CC(=O)CSc1ncnc2c1oc1ccccc12,/,5,-1,-17,67*,i
Clc1ccc(Cn2c(/C=C/c3ccco3)nc3ccccc32)cc1,9,-4,2,-5,69*,+
CCCC(c1nnnn1Cc1ccccc1)N(Cc1cc2cc(C)ccc2[nH]c1=O)C1CCCCC1 (centres undefined),22,/,/,/,26,/
COc1ccccc1CC(=O)Nc1ccccc1C(=O)O,4,/,-2,9,8,/
COc1ccc(N2CCN(c3cc(C)c4ccc(O)cc4n3)CC2)cc1,10,-21,0,-10,2,/
O=C(COc1cccc2ccccc12)N1c2ccccc2CCc2ccccc21,11,/,0,-3,66*,+
COC(=O)C1=C(C)NC(C)=C(C(=O)OC)C1c1cscn1,1,/,/,/,-10,/
N#CN=C1SCCS1,13,/,-1,-6,66*,i
C=CCN1C(=O)/C(=C/c2ccc(O)c(OC)c2)S/C1=N/c1nccs1,6,-7,0,0,70*,+
Cn1c(=O)c2c(nc(NCCCn3ccnc3)n2CCc2ccccc2)n(C)c1=O,11,/,/,/,0,/
O=C(Nc1ccc(Cl)cc1)C1CCCN1C(=O)NC1CCCCC1 (centres undefined),8,/,/,/,-1,/
S=C(NCc1ccncc1)Nc1cccc(Cl)c1,4,2,0,-11,6,/
Cc1ccc(-n2c(=S)[nH]c3c(oc4ccccc43)c2=O)cc1,14,0,0,4,74*,i
Oc1ccc(-c2nc3cnccn3c2NCc2ccc(F)cc2)cc1,8,/,/,/,-95,/
CC(C)Sc1cc(N2CCOCC2)nc(-c2ccccc2)n1,2,7,0,-19,74*,+
COc1ccc(-c2nnc(SCC(=O)N3c4ccccc4Sc4ccccc43)o2)cc1,3,/,-2,-4,-2,/
CCOc1ccc(Cl)cc1S(=O)(=O)n1cnc2cc(C)c(C)cc21,5,/,3,3,70*,+
COc1ccc(S(=O)(=O)N(Cc2ccco2)Cc2cc3cc(C)ccc3[nH]c2=O)cc1,9,/,/,/,-75,/
Cc1ccccc1OCc1nc2ccccc2c(=O)n1/N=C/c1ccco1,17,23,0,-1,67*,i
CCCn1cnc2sc(CC)cc2c1=O,8,-4,1,1,50,i
COc1cccc(C2=NN(C(=O)c3cccs3)C(O)(C(F)(F)F)C2)c1 (centres undefined),9,9,1,-2,86*,+
COc1cccc(-c2nc(N3CC(C)CC(C)C3)c3ccccc3n2)c1O (centres undefined),/,/,1,-3,70*,+
Cc1ccc(OCC(=O)NNC(=O)C2CCN(c3ncccn3)CC2)cc1,8,/,0,0,65*!,i
O=C1c2ccc(O)c(O)c2C(=O)c2c(O)ccc(O)c21,13,/,/,/,19,/
